# Records with an inconclusive call do not appear. The source made the active and inactive calls. The calls were made as follows: active = hit-call score of the fitted dose curve at least 0.9, where 1 is the maximum; inconclusive = response in the unintended direction; inactive = score below 0.9.
# Assay: ATG_GAL4_TRANS: Attagene TRANS-FACTORIAL HepG2 Assay for GAL4 (Internal Marker) (AID 2282976)
# Settings: HepG2 Attagene TRANS GAL4 internal marker reporter
# Description: ATG_TRANS is a cell-based, multiplexed-readout assay that uses HepG2, a human liver cell line, with measurements taken at 24 hours after chemical dosing in a 24-well plate.ATG_GAL4_TRANS is one of 30 assay component(s) measured or calculated from the ATG_TRANS assay. It is designed to make measurements of mRNA induction, a form of inducible reporter, as detected with fluorescence intensity signals by Reverse transcription polymerase chain reaction (RT-PCR) and Capillary electrophoresis technology.Data from the assay component ATG_GAL4_TRANS was analyzed into 1 assay endpoint. This assay endpoint, ATG_GAL4_TRANS, was analyzed in the positive analysis fitting direction relative to DMSO as the negative control and baseline of activity. Using a type of inducible reporter, measures of mRNA for gain-of-signal activity can be used to understand the background control at the transcription factor-level as they relate to the gene . Furthermore, this assay endpoint can be referred to as a secondary readout, because this assay has produced multiple assay endpoints where this one serves a background control function. To generalize the intended target to other relatable targets, this assay endpoint is annotated to the background measurement intended target family, where the subfamily is baseline control.
# Human liver HepG2 cells are transiently transfected with multiple reporter transcription units (MRTUs) in 6-well plates using FuGene 6 reagent (Roche; 3 ml FuGene/1 mg DNA). The MRTU constructs are regulated by a cis-regulating element (promoter). […] A major difference between the CIS and TRANS system is that in CIS activities of endogenous TFs are measured, whereas the TRANS assay evaluates changes in activities of exogenous, chimeric NR-Gal4 proteins. […] At the end of 24 hour incubation, total RNA was isolated using TriZol reagent (Invitrogen). The isolated RNA is then reverse-transcribed using oligo(dT) primer and Mo-MLV reverse transcriptase (Invitrogen) with DNAse I (Ambion) treatment for 30 min. The one-tenth of the produced cDNA was amplified by PCR using Taq DNA polymerase (Invitrogen) and two reporter sequence-specific primers. The PCR products were fluorescently labeled by primer extension with 6-arboxyfluorescein (6-FAM) 5'-labeled reporter sequence-specific primer (2 min at 95 C, 20 s at 68 C and 10 min at 72 C) and these products were digested with 5U of HpaI (New England Biolabs) for 2h at 37 C. The fragments were purified using Qiaquick PCR columns (Qiagen), analyzed on an ABI 3130xL genetic analyzer (Applied Biosystems) with peak positions identified by using a set of X-rhodamine (ROX)-labeled MapMarker1000 molecular weight standards (BioVentures). The raw capillary electrophoresis data was processed using Attagraph software (Attagene).
row,Compound,outcome
1,CC12CC1(C)C(=O)N(c1cc(Cl)cc(Cl)c1)C2=O (stereo not given),inactive
2,CC(=[OH+])/C=C(/C)[O-].CC(=[OH+])/C=C(/C)[O-].CC(=[OH+])/C=C(/C)[O-].[Al],inactive
3,O=P(O)(O)CN(CP(=O)(O)O)CP(=O)(O)O,inactive
4,CCC(=O)c1ccccc1,inactive
5,COc1cccc(C=O)c1,inactive
6,O=c1[nH]c(=O)[nH]c(=O)[nH]1,inactive
7,O=C1C(Cl)=C(Cl)C(=O)c2ccccc21,inactive
8,CC(C)(c1ccc(OCC2CO2)cc1)c1ccc(OCC2CO2)cc1 (stereo not given),inactive
9,N#CCCO,inactive
10,CNC,inactive
11,Nc1ccc(Cl)cc1C(=O)c1ccccc1,inactive
12,Cn1sc(Cl)cc1=O,inactive
13,O=S(=O)(c1ccc(Cl)cc1)c1ccc(Cl)cc1,inactive
14,CC(=[OH+])/C=C(/C)[O-].CC(=[OH+])/C=C(/C)[O-].CC(=[OH+])/C=C(/C)[O-].[Fe],inactive
15,O=C(Nc1ccc2[nH]ccc2c1)c1cc2cc(F)ccc2n1Cc1cccc(F)c1,inactive
16,N#CN=C(N)N,inactive
17,C=CCc1ccc(OC)cc1,inactive
18,Cc1ccccc1N,inactive
19,CCC1(c2ccc(N)cc2)CCC(=O)NC1=O (stereo not given),inactive
20,CCOC(=O)Nc1cccc(OC(=O)Nc2ccccc2)c1,inactive

row,Compound,outcome
1,COc1cc(OC)nc(NC(=O)NS(=O)(=O)c2ncccc2C(=O)N(C)C)n1,inactive
2,CCCCP(CCCC)CCCC,inactive
3,CCc1ccccc1C,inactive
4,CCCCCCCCSC(=O)Oc1cc(Cl)nnc1-c1ccccc1,inactive
5,ClC1(Cl)C2(Cl)C3(Cl)C4(Cl)C(Cl)(Cl)C5(Cl)C3(Cl)C1(Cl)C5(Cl)C24Cl (stereo not given),inactive
6,Oc1c(I)cc(I)cc1I,inactive
7,CCOC(=O)/C=C(C)/C=C/C[C@@H](C)CCCC(C)C,inactive
8,CC(C)(OO)c1ccccc1,inactive
9,CCOC(=O)CP(=O)(OCC)OCC,inactive
10,NNC(=S)NN,inactive
11,Nc1ncc([N+](=O)[O-])s1,inactive
12,O=[N+]([O-])c1ccc2c3c(cccc13)CC2,inactive
13,CN(C)N=O,inactive
14,CC1(C)Cc2cccc(O)c2O1,inactive
15,C=CC(=O)OCCCCCC(C)C,inactive
16,O=C(NCO)NCO,inactive
17,C=C(C)C#N,inactive
18,C=CC(=O)N(C)C,inactive
19,O=C(O)C(F)(F)C(F)(F)C(F)(F)C(F)(F)C(F)(F)C(F)(F)F,inactive
20,ClCCBr,inactive

# From PubChem BioAssay (EPA / NIEHS)
